Test results: PubChem BioAssay (EPA / NIEHS)
Results filed as inconclusive are left out. Calls of active or inactive are those of the source. How the source made its calls, unless noted: active means hit-call score of the fitted dose curve at least 0.9, where 1 is the maximum; inconclusive means response in the unintended direction; inactive means score below 0.9.

How the values were obtained:
[1] = target: human Peroxisome Proliferator-activated Receptor alpha (PPARa), PPARA (gene 5465) (UniProt Q07869); assay: ATG_PPARa_TRANS: Attagene TRANS-FACTORIAL HepG2 Assay for human Peroxisome Proliferator-activated Receptor alpha (PPARa) (AID 2283001);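 on AC50: potency for gain of reporter signal over DMSO so agonist or activator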
Sequence of human Peroxisome Proliferator-activated Receptor alpha (PPARa), PPARA (gene 5465) (Q07869 whole entry, looked up, the tested form may be a part): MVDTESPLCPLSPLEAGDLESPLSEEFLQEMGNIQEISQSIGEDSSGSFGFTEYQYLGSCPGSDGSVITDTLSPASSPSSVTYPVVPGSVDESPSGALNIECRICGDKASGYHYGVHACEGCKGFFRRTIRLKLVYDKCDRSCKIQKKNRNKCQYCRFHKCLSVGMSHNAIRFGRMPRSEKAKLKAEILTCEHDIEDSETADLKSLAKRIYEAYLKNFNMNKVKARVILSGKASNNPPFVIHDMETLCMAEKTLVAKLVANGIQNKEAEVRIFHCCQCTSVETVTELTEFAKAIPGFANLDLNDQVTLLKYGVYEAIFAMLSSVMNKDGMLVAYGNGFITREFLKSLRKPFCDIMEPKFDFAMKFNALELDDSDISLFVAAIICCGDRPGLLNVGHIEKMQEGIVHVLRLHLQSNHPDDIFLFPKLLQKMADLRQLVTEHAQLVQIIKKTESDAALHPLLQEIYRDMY
In short: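 HepG2 cells transiently transfected with multiplexed GAL4-UAS reporters driven by exogenous chimeric NR-Gal4 proteins; reporter mRNA measured after 24 h dosing. Read-out by RT-PCR, 6-FAM labelling, HpaI digestion and capillary electrophoresis; gain of signal versus DMSO.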

[2] = target: human Peroxisome Proliferator-activated Receptor delta (PPARd), PPARD (gene 5467) (UniProt Q03181); assay: ATG_PPARd_TRANS: Attagene TRANS-FACTORIAL HepG2 Assay for human Peroxisome Proliferator-activated Receptor delta (PPARd) (AID 2283002)
Sequence of human Peroxisome Proliferator-activated Receptor delta (PPARd), PPARD (gene 5467) (Q03181 whole entry, looked up, the tested form may be a part): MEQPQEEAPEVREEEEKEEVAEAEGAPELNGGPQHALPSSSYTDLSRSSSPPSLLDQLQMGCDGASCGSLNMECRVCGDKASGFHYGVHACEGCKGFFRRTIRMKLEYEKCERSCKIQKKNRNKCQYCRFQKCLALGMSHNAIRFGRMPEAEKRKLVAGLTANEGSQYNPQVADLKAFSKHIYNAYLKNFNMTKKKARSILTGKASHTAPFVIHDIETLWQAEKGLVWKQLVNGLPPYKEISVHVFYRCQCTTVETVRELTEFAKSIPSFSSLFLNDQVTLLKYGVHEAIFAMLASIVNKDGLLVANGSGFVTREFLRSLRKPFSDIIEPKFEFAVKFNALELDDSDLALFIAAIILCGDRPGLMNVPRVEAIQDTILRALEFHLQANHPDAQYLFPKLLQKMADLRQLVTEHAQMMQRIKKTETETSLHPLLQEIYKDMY
In short: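 Fluorescence from capillary electrophoresis of labelled RT-PCR reporter fragments gives the signal; DMSO sets baseline. Cells: HepG2 transiently carrying GAL4-UAS reporter units plus chimeric nuclear receptor-Gal4 proteins, exposed to chemicals for 24 h.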

[3] = target: human Retinoic Acid Receptor beta (RARb), RARB (gene 5915) (UniProt P10826); assay: ATG_RARb_TRANS: Attagene TRANS-FACTORIAL HepG2 Assay for human Retinoic Acid Receptor beta (AID 2283004)
In short: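 Readout is reporter mRNA induction: RNA reverse-transcribed, PCR-amplified, FAM-labelled, HpaI-cut and resolved by capillary electrophoresis. Transiently transfected HepG2 cells carrying exogenous NR–Gal4 chimeras were dosed for 24 h; activity fitted upward relative to DMSO.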

[4] = target: Peroxisome proliferator-activated receptor gamma (Homo sapiens) (UniProt P37231); assay: ATG_PPARg_TRANS: Attagene TRANS-FACTORIAL HepG2 Assay for human Peroxisome Proliferator-activated Receptor-gamma (PPARg) (AID 2283007)
Sequence of Peroxisome proliferator-activated receptor gamma (Homo sapiens) (P37231 whole entry, looked up): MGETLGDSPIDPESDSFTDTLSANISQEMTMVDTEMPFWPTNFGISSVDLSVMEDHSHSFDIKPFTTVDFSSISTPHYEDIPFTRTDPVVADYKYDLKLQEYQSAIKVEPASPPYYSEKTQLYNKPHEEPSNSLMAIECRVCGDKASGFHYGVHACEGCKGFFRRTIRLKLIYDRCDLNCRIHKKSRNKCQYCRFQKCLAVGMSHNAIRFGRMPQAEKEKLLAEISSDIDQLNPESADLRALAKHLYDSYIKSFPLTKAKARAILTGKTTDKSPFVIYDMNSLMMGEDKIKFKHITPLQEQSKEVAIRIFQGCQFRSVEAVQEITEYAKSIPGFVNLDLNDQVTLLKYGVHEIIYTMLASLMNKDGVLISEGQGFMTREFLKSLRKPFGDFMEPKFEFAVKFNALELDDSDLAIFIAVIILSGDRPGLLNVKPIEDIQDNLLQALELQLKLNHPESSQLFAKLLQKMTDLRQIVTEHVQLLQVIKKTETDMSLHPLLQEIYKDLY
In short: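 Twenty-four hours after chemical dosing of transiently transfected HepG2 cells, isolated RNA was converted to cDNA, reporter sequences amplified and 6-FAM-labelled, then HpaI-digested and analysed by capillary electrophoresis. Signal increase against DMSO was fitted.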

[5] = target: Retinoic acid receptor RXR-alpha (Homo sapiens) (UniProt P19793); assay: ATG_RXRa_TRANS: Attagene TRANS-FACTORIAL HepG2 Assay for human Retinoid X Receptor alpha (RXRa) (AID 2283012)
Sequence of Retinoic acid receptor RXR-alpha (Homo sapiens) (P19793 whole entry, looked up, the tested form may be a part): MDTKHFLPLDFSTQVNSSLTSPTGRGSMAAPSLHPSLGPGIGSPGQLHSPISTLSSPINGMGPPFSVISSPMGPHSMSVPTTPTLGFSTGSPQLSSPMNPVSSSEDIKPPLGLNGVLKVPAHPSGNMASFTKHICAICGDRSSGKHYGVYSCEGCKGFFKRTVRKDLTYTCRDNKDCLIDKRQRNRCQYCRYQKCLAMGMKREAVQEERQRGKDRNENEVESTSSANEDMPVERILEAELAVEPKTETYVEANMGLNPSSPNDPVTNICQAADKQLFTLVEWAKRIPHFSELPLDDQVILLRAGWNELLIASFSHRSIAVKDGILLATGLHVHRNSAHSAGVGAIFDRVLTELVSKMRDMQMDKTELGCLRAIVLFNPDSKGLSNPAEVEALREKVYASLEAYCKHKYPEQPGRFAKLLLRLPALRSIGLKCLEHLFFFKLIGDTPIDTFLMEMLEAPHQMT
In short: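 HepG2 cells transiently transfected with GAL4-UAS reporter units and chimeric RXRa-Gal4 protein, treated 24 h. Reporter mRNA measured by RT-PCR, fluorescent labelling, HpaI digestion and capillary electrophoresis. Induction fitted against DMSO.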

[6] = target: human Retinoid X Receptor beta (RXRb), RXRB (gene 6257) (UniProt P28702); assay: ATG_RXRb_TRANS: Attagene TRANS-FACTORIAL HepG2 Assay for human Retinoid X Receptor beta (RXRb) (AID 2283013)
Sequence of human Retinoid X Receptor beta (RXRb), RXRB (gene 6257) (P28702 whole entry, looked up, the tested form may be a part): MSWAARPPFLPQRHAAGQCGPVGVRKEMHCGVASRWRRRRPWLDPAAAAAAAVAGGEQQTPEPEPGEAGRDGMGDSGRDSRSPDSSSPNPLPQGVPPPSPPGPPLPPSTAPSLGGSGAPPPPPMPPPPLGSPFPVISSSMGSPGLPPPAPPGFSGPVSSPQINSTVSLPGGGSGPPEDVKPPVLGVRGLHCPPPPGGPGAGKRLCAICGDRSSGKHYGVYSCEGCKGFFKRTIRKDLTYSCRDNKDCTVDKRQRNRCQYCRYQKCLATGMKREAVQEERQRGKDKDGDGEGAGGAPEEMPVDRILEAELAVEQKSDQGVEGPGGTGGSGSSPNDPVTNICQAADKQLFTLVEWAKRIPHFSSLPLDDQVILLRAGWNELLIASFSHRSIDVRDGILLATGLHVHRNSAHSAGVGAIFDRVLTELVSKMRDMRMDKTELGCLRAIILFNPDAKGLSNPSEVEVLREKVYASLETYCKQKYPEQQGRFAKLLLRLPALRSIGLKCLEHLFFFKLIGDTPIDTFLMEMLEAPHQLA
In short: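 HepG2 cells were transiently transfected with multiplexed GAL4-UAS reporters and a chimeric RXRb-Gal4 construct, then exposed for 24 h. Reporter mRNA was quantified by RT-PCR, FAM labeling, HpaI digestion and capillary electrophoresis; gain of signal was scored against DMSO.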

[7] = target: Nuclear receptor subfamily 1 group I member 2 (Homo sapiens) (UniProt O75469); assay: ATG_PXR_TRANS: Attagene TRANS-FACTORIAL HepG2 Assay for human Pregnane X Receptor (PXR) (AID 2283008)
Sequence of Nuclear receptor subfamily 1 group I member 2 (Homo sapiens) (O75469 whole entry, looked up, the tested form may be a part): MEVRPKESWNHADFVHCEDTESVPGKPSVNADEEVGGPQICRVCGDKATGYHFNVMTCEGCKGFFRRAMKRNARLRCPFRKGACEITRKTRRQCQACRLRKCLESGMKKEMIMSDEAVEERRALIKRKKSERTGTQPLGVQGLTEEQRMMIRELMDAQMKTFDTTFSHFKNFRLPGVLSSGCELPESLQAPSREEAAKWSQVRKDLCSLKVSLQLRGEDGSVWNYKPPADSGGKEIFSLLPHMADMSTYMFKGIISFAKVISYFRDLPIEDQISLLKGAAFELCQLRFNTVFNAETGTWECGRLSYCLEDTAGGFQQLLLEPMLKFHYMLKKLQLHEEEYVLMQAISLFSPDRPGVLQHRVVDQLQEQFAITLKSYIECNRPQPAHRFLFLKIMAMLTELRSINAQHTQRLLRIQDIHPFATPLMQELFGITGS
In short: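 Read-out is fluorescence of labelled reporter cDNA fragments separated by capillary electrophoresis after RT-PCR and HpaI digestion. Source: HepG2 cells carrying PXR-GAL4/UAS reporter constructs, treated 24 h; activity fitted upward relative to DMSO.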

[8] = target: human Thyroid Receptor alpha (THRa1), THRA (gene 7067) (UniProt P10827); assay: ATG_THRa1_TRANS: Attagene TRANS-FACTORIAL HepG2 Assay for human Thyroid Receptor alpha (THRa1) (AID 2283014)
Sequence of human Thyroid Receptor alpha (THRa1), THRA (gene 7067) (P10827 whole entry, looked up, the tested form may be a part): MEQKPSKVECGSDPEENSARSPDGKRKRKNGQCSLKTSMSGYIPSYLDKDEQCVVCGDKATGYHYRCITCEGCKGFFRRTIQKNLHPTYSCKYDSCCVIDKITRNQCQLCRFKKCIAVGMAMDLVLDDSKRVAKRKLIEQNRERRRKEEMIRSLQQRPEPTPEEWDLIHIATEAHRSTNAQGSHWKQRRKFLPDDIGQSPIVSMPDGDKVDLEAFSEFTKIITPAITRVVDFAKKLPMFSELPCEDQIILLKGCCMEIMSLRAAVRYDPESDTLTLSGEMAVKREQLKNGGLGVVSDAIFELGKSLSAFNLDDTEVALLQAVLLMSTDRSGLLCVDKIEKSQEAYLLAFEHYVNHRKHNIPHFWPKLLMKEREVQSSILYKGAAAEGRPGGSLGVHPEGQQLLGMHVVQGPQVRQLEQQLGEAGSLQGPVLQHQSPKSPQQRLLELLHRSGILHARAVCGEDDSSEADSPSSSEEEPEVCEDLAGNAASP
In short: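 Transient HepG2 transfection, NR-Gal4 chimera driving GAL4-UAS reporters; 24 h compound exposure; total RNA, oligo(dT) RT, PCR, fluorescent primer extension, capillary electrophoresis. Upward direction vs DMSO control.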

[9] = target: human RAR-related Orphan Receptor beta (RORb), RORB (gene 6096) (UniProt Q92753); assay: ATG_RORb_TRANS: Attagene TRANS-FACTORIAL HepG2 Assay for human RAR-related Orphan Receptor beta (RORb) (AID 2283010)
Sequence of human RAR-related Orphan Receptor beta (RORb), RORB (gene 6096) (Q92753 whole entry, looked up, the tested form may be a part): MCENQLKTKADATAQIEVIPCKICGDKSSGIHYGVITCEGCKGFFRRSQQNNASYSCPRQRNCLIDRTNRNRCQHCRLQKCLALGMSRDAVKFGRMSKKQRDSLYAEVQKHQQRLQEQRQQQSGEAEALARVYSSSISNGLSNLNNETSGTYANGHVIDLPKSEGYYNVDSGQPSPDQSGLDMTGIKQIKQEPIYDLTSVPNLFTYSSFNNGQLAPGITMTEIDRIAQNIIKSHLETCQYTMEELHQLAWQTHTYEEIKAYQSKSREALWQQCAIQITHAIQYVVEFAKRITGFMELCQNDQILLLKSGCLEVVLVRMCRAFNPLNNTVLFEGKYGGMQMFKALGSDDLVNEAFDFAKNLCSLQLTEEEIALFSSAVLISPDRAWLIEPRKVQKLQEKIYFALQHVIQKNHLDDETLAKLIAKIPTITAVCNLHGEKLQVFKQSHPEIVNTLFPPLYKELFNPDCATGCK
In short: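 HepG2 cells transiently transfected with GAL4-UAS reporter units expressing chimeric NR-Gal4 protein; reporter mRNA measured 24 h after dosing by RT-PCR, 6-FAM labelling and capillary electrophoresis. Gain-of-signal fitted relative to DMSO baseline.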

[10] = target: human RAR-related Orphan Receptor gamma (RORg), RORC (gene 6097) (UniProt P51449); assay: ATG_RORg_TRANS: Attagene TRANS-FACTORIAL HepG2 Assay for human RAR-related Orphan Receptor gamma (RORg) (AID 2283011)
Sequence of human RAR-related Orphan Receptor gamma (RORg), RORC (gene 6097) (P51449 whole entry, looked up, the tested form may be a part): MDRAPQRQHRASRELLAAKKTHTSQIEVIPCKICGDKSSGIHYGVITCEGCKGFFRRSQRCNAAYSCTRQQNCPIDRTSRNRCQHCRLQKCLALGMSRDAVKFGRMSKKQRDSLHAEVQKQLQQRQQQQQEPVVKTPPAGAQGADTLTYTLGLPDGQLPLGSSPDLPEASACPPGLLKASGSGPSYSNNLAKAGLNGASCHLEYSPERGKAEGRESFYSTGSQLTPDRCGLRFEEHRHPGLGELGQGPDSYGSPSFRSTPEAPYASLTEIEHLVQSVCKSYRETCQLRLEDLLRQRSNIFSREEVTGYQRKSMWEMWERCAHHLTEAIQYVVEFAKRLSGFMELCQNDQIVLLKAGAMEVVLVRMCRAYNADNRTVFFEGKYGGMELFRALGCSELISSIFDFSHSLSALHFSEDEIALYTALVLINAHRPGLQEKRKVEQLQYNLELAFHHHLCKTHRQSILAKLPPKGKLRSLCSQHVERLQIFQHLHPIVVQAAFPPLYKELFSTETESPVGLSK
In short: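 Transient MRTU transfection of HepG2 (TRANS format, exogenous NR-Gal4 chimera). 24 h dosing. Total RNA → oligo(dT) RT → PCR → 6-FAM labelling → HpaI cut → CE. Gain vs DMSO.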

[11] = read-out: Intercellular Adhesion Molecule 1 (ICAM1), ICAM1 (gene 3383); assay: BSK_3C_ICAM1: BioMAP Diversity Plus: 3C Assay for Intercellular Adhesion Molecule 1 (ICAM1) Biomarker Activity (AID 2283003; active means hit-call score of the fitted dose curve at least 0.9, where 1 is the maximum; inactive means score below 0.9); settings: primary human endothelial cells (HUVEC); actives raise or lower the signal
In short: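 HUVEC primary cells stimulated under 3C conditions; ICAM1 measured by ELISA 24 h after compound dosing. Curves fitted bidirectionally against the DMSO baseline. Overt cytotoxicity checked by SRB staining of parallel cultures.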

[12] = BSK_3C_Proliferation: Cell Proliferation Assessment in the BioMAP Diversity Plus: 3C Assay (AID 2283006; active means hit-call score of the fitted dose curve at least 0.9, where 1 is the maximum; inactive means score below 0.9;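 further: potency may reflect either rise or fall in cell number versus DMSO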); settings: primary human endothelial cells (HUVEC)
In short: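 Subconfluent HUVEC (3C system) cultured with chemical; relative cell number read at 48 h by sulforhodamine B total-protein staining (0.1% SRB after 10% TCA fixation, 560 nm). Bidirectional fit relative to DMSO.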

[13] = read-out: E-selectin (Homo sapiens) (UniProt P16581); assay: BSK_3C_Eselectin: BioMAP Diversity Plus: 3C Assay for Eselectin Biomarker Activity (AID 2283015; active means hit-call score of the fitted dose curve at least 0.9, where 1 is the maximum; inactive means score below 0.9); settings: primary human endothelial cells (HUVEC); actives raise or lower the signal
In short: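 HUVEC, 3C stimulation; compound exposure 24 h; E-selectin by ELISA; gain- or loss-of-signal fitted bidirectionally vs DMSO baseline.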

[14] = read-out: Interleukin-1 alpha (IL1a), IL1A (gene 3552); assay: BSK_BE3C_IL1a: BioMAP Diversity Plus: BE3C Assay for Interleukin-1 alpha (IL1a) Biomarker Activity (AID 2283016; active means hit-call score of the fitted dose curve at least 0.9, where 1 is the maximum; inactive means score below 0.9); settings: primary human bronchial epithelial cells; actives raise or lower the signal
In short: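 Human primary bronchial epithelial cells, 24 h chemical exposure; IL-1a quantified by ELISA, fitted bidirectionally against DMSO. Cytotoxicity assessed in parallel by SRB total-protein staining at the time of measurement.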

[15] = read-out: Monocyte Chemoattractant Protein-1 (MCP1), CCL2 (gene 6347); assay: BSK_3C_MCP1: BioMAP Diversity Plus: 3C Assay for Monocyte Chemoattractant Protein-1 (MCP1) Biomarker Activity (AID 2283017; active means hit-call score of the fitted dose curve at least 0.9, where 1 is the maximum; inactive means score below 0.9); settings: primary human endothelial cells (HUVEC); actives raise or lower the signal
In short: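 HUVEC, 3C system; 24 h chemical exposure; MCP-1 by ELISA; bidirectional curve fit vs DMSO baseline.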

[16] = read-out: Monocyte Chemoattractant Protein-1 (MCP1), CCL2 (gene 6347); assay: BSK_4H_MCP1: BioMAP Diversity Plus: 4H Assay for Monocyte Chemoattractant Protein-1 (MCP1) Biomarker Activity (AID 2283018; active means hit-call score of the fitted dose curve at least 0.9, where 1 is the maximum; inactive means score below 0.9); settings: primary human endothelial cells (HUVEC); actives raise or lower the signal
In short: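 Human umbilical vein endothelial cells (4H system) exposed to chemicals for 24 h in 96-well format. MCP-1 measured by ELISA; bidirectional fitting against DMSO, with SRB total-protein staining in parallel cultures for cytotoxicity.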

[17] = read-out: Human Leukocyte Antigen - DR isotype (HLADR), HLA-DRA (gene 3122); assay: BSK_3C_HLADR: BioMAP Diversity Plus: 3C Assay for Human Leukocyte Antigen - DR isotype (HLADR) Biomarker Activity (AID 2283019; active means hit-call score of the fitted dose curve at least 0.9, where 1 is the maximum; inactive means score below 0.9); settings: primary human endothelial cells (HUVEC); actives raise or lower the signal
In short: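 HUVEC, 3C stimulation, 24 h post-dose; HLA-DR by ELISA; bidirectional curve fit vs DMSO baseline; gain or loss of signal scored.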

[18] = read-out: Interleukin-8 (IL8), CXCL8 (gene 3576); assay: BSK_3C_IL8: BioMAP Diversity Plus: 3C Assay for Interleukin-8 (IL8) Biomarker Activity (AID 2283020; active means hit-call score of the fitted dose curve at least 0.9, where 1 is the maximum; inactive means score below 0.9); settings: primary human endothelial cells (HUVEC); actives raise or lower the signal
In short: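 Primary human umbilical vein endothelial cells were dosed for 24 h. IL-8 was quantified by ELISA and fitted bidirectionally against DMSO. Cytotoxicity was assessed in parallel cultures by SRB staining at 560 nm.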

[19] = target: Retinoic acid receptor alpha (Homo sapiens) (UniProt P10276); assay: ATG_RARa_TRANS: Attagene TRANS-FACTORIAL HepG2 Assay for human Retinoic Acid Receptor alpha (RARa) (AID 2283005)
In short: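 HepG2 transiently transfected with multiplex GAL4-UAS reporter units including a human RARa–GAL4 chimera; 24 h compound exposure. Reporter mRNA quantified by RT-PCR, 6-FAM labeling and capillary electrophoresis; gain of signal versus DMSO.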

[20] = target: human Retinoic Acid Receptor gamma (RARg), RARG (gene 5916) (UniProt P13631); assay: ATG_RARg_TRANS: Attagene TRANS-FACTORIAL HepG2 Assay for human Retinoic Acid Receptor gamma (RARg) (AID 2283009)
In short: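 HepG2 transiently transfected with GAL4-UAS reporter units and chimeric NR-Gal4 constructs; 24 h compound exposure. Reporter mRNA quantified by RT-PCR, FAM labeling, HpaI digestion and capillary electrophoresis; gain-of-signal versus DMSO.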

Measured: AC50

Sequence of E-selectin (Homo sapiens) (P16581 whole entry, looked up): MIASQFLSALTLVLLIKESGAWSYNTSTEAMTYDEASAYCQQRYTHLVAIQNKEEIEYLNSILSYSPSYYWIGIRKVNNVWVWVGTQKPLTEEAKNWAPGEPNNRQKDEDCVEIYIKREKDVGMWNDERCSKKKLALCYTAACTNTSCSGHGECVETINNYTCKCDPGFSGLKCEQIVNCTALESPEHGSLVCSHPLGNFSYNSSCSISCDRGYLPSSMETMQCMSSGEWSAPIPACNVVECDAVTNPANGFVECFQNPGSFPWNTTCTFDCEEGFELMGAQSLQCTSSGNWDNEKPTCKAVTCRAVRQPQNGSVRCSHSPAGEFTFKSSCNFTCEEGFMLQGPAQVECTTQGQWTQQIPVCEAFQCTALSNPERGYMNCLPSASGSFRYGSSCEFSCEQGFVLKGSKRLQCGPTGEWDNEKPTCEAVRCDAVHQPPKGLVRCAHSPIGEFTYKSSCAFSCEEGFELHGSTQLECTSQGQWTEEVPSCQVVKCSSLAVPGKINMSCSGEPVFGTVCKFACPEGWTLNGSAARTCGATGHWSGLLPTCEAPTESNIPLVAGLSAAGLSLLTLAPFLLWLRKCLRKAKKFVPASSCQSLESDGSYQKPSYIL

CC1(C)CCC(C)(C)c2cc(C(=O)Nc3ccc(C(=O)O)cc3)ccc21
inactive: [1] | [2] | [3] | [5] | [6]
active: [4] 100 µM

CC(CCO)CCc1ccccc1 (stereo not given)
active: [7] 48.2 µM
inactive: [1] | [2] | [4] | [5] | [6] | [8]

CCCCCCOC(=O)CC
inactive: [1] | [2] | [4] | [7] | [9] | [10] | [5] | [6] | [8]

C=C(C)C(=O)O[C@H]1C[C@@H]2CC[C@@]1(C)C2(C)C
active: [11] 28.8 µM | [12] 8.38 µM | [7] 31.6 µM | [6] 100 µM | [13] 15.1 µM | [14] 20 µM | [15] 20 µM | [16] 5.54 µM | [17] 9.37 µM | [18] 20 µM
inactive: [1] | [2] | [4] | [9] | [5]

CC(C)(COC(=O)c1ccccc1)COC(=O)c1ccccc1
active: [12] 22.2 µM | [13] 20 µM | [15] 34.4 µM | [16] 11.3 µM | [17] 27.8 µM
inactive: [1] | [2] | [11] | [4] | [7] | [6] | [8] | [14] | [18]

O=c1cc(-c2ccccc2)oc2cc(O)cc(O)c12
inactive: [1] | [2] | [19] | [7] | [20]

CNCCCC12CCC(c3ccccc31)c1ccccc12
inactive: [1] | [2] | [4] | [7] | [5]

C=CC(C)(O)CCC=C(C)CCC=C(C)C (stereo not given)
active: [4] 32.6 µM | [7] 3.93 µM | [6] 27.3 µM
inactive: [1] | [2]

c1ccc2[nH]ccc2c1
inactive: [1] | [2] | [4] | [7] | [6] | [8]

Cc1cccc(Nc2ccccc2C(=O)O)c1C
inactive: [7] | [5] | [6] | [8]
active: [1] 14.5 µM | [2] 77.8 µM | [4] 12.6 µM

Clc1cccc(Cl)n1
inactive: [1] | [2] | [4] | [7] | [5] | [6] | [8]

O=C(O)c1cccc([N+](=O)[O-])c1
inactive: [1] | [2] | [4] | [7] | [10] | [5] | [8]

CCCc1c(OCCCOc2ccc(OCC(=O)O)cc2)ccc(C(C)=O)c1O
inactive: [5] | [8]
active: [1] 0.322 µM | [2] 0.0841 µM | [4] 0.195 µM | [7] 26.6 µM | [6] 8.03 µM
